Reference: PubChem BioAssay AID1671188 (National Center for Advancing Translational Sciences (NCATS), 2021)
“And” between values parts separate entries of the source, which are not always exact repeats. Identical values can stand only once. About 250 (0.25%) of roughly 100,000 compounds were called active. Roughly 7% stayed inconclusive and do not appear here. Calls come from the whole dose curve; as a rule, active = well fitted inhibition curve with a large enough effect; inconclusive = small, poorly fitted or top-dose-only effect; inactive = flat fitted curve, though single readings scatter. Shown is part of a subset that was picked to be rich in actives. Where a call stands in place of a potency, no number is given. Some compounds were tested as several samples or in several runs, with calls that do not always agree.

These molecules were tested against Alanine aminotransferase 2 (Homo sapiens) (UniProt Q8TD30) (assay: Primary qHTS assay for inhibitors of Glutamate pyruvate transaminase 2 (GPT2)). Settings: Recombinant GPT2, coupled pyruvate oxidase/HRP Amplex Red fluorescence; series mostly up to 57.7 µM.
Description: Assay Provider: Zhenghe John Wang Ph.D.
Case Western Reserve University, Cleveland OH
Glutamate pyruvate transaminase 2 (GPT2) catalyzes the reversible transamination of glutamate and pyruvate to provide a-ketoglutarate and alanine. We have optimized an assay for GPT2 enzymatic activity that couples pyruvate formation to detection of fluorescence using an established pyruvate oxidase/horseradish peroxidase / Amplex Red system.
Screening conditions were 250uM a-KG, 2mM L-alanine, and 10ng/uL GPT2 in […] of solution; 10uL of Amplex reaction mix (outlined below) were added so that final concentrations of Amplex reagents in 50uL were 0.2mM ThPP, 0.2U/mL PO and HRP, and 50uM Amplex.
NOTE: The volume of GPT2 in the system depends on the activity of it. The activity is different every batch. You need to test the activity before the assay. For full plate assay with automation, plate 20uL of GPT2 buffer to pin into, then add 10uL of GPT2 dilution followed immediately by 10uL of substrate dilution. 2 Columns of the plate were devoted to GPT2 buffer ([…] PH7.5, 0.0001% Tween) + 50uM AOA (known GPT2 inhibitor) to serve as a positive control. Complete the assay as normal. Amplex-red buffer: […] PH7.5, 1 mM EDTA, 1 mM MgCl2.
1. Combine a-KG and L-alanine at desired concentrations and incubate for at least 10 minutes at 37C. Stocks of L-alanine and a-KG are diluted in distilled water. However, the stocks were diluted in GPT2 buffer for the assay.
2. Prepare GPT2 dilution at the desired concentration in GPT2 buffer.
3. Plate 40uL of GPT2 dilution with 40uL of substrate dilution and let incubate for 30 minutes at room temperature.
4. Add 20uL of Amplex reaction mix prepared as follows: 1.5uL 200U/mL Horseradish Peroxidase, 200mM Thiamine Pyrophosphate, 200U/mL Pyruvate Oxidase; 7.5uL 10mM Amplex Red; 288uL Amplex Buffer.
5. Incubate for 30 minutes at room temperature in the dark, then image using AM_Amplex_Fluorescence on plate reader nearest the window.
Note: nearly all actives have a fitted effect of over 60% in size.
Potency is the fitted concentration of half-maximal effect.

Chain of Alanine aminotransferase 2 (Homo sapiens) (Q8TD30 whole entry, looked up): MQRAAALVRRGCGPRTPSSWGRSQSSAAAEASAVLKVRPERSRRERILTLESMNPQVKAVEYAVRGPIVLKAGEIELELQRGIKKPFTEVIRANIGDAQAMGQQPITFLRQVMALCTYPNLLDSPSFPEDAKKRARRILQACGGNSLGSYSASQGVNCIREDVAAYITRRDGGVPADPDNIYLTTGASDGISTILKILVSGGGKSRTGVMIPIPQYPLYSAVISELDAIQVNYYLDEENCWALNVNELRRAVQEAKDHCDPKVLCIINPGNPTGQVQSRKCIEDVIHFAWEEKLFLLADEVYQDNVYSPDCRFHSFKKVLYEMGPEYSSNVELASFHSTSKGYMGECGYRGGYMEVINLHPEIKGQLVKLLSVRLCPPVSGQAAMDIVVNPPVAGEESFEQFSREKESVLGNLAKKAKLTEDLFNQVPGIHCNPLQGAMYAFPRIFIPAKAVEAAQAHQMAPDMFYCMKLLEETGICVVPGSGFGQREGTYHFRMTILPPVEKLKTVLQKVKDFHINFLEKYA

Row | Compound | Potency | activity change, negative = inhibition
1 | NC(=O)c1cccnc1N1CCN(CC2(O)CNCCOC2)CC1 (configuration not stated) | inactive | –
2 | CCC1=C(C(=O)OC)C(c2ccccc2)N2C(CC(=O)N3CCCC3)=CSC2=N1 (configuration not stated) | inactive | –
3 | O=C(c1cccc(Cl)c1)N1CCC(C(=O)N2CCC(N3CCOCC3=O)CC2)CC1 | inactive | –
4 | CN(C)CCNC(=O)c1cccnc1OC1CCNCC1 | inactive | –
5 | N#Cc1ccc(CN2CCC3(Cc4ccccc4NC3=O)C2)cc1 (configuration not stated) | inactive | –
6 | CN1CCOC[C@H]2CCN(C(=O)c3ccsc3)C[C@H]21 | inactive | –
7 | O=C(N1CCC(Cc2nc(-c3ccccc3)n[nH]2)C1)C1(c2ccccc2)CC1 (configuration not stated) | inactive | –
8 | CC(C)(O)CCc1ccc(C(=O)N2CCOc3ccc(Cl)cc3C2)cc1 | inactive | –
9 | O=C(NCc1ccncc1)c1ccc(CN2C(=O)NC3(CCS(=O)(=O)CC3)C2=O)cc1 | inactive | –
10 | Cc1noc(C)c1[S+](=O)([O-])NC1CCN(Cc2ccc(-c3ccsc3)cc2)C1 (configuration not stated) | inactive | –
11 | CC(=O)N1C[C@@H]2CCCN3CCC[C@@H]([C@H]23)[C@H]1CCCC(=O)N1CCN(C2CCN(C)CC2)CC1 | inactive | –
12 | O=C1[C@H]2CN(Cc3ccc(Cl)c(F)c3)C[C@H]2C(=O)N1CCc1ccccc1 | inactive | –
13 | CC(C)c1noc(-c2cn(C3CCN(C(=O)c4cccc(C#N)c4)C3)nn2)n1 (configuration not stated) | inactive | –
14 | O=C1NC2(Cc3ccccc31)CN(Cc1ccc(F)cc1)C2 | inactive | –
15 | COCCN1C(=O)CCC2(CNC(=O)c3ccncc3)CCC=C12 (configuration not stated) | inactive | –
16 | CCC(=O)N1CCCC(Cc2ncc(C)n2C(C)C)C1 (configuration not stated) | inactive | –
17 | COc1ccccc1OC(C)(C)C(=O)N1CC(C)(C)[C@@](C)(O)C1 | inactive | –
18 | Cn1cc(CN2CCOC[C@H]2c2ncc(-c3cccc(F)c3)[nH]2)c2ccccc21 | – | -3.28% [at 88.5 µM] (inactive)
19 | CCOC(=O)C1CCN(C(=O)c2nc3sccn3c2-c2ccc(OC)cc2)CC1 | inactive | –
20 | Cc1ccc(NC(=O)C2CCc3nnc(C4CCN(C(=O)NC(C)(C)C)CC4)n32)cc1 (configuration not stated) | inactive | –
21 | CC1=C(C(=O)OC(C)(C)C)C(c2ccccc2F)N2C(CC(=O)N3CCCC3)=CSC2=N1 (configuration not stated) | inactive | –
22 | COc1ccc(-c2nnc(C[C@@H]3C[C@@H](C(C)C)[C@H](CN4CCC(C(N)=O)CC4)C=C3C)o2)cc1 | inactive | –
23 | COCc1cc(C[C@@H]2C[C@H](NC(=O)Nc3ccccc3)C2(C)C)no1 | inactive | –
24 | CN1c2cc(C(=O)NCc3ccccc3Br)ccc2C(=O)N2CCCCC21 (configuration not stated) | inactive | –
25 | COc1ccc(C(=O)N2CCCC(CO)CCNC(=O)CC2)c(OC)n1 (configuration not stated) | inactive | –

Row | Compound | Potency | activity change, negative = inhibition
26 | O=C(NCc1ccc(Cl)nc1)c1ccn2cncc2c1 | – | 0.404% [at 88.5 µM] (inactive)
27 | O=C(NCCc1ccccc1F)c1cn2cc(-c3cccc(C(F)(F)F)c3)sc2n1 | inactive | –
28 | O=C1NC(C(=O)NCc2ccccn2)Cn2cccc21 (configuration not stated) | inactive | –
29 | CNC(=O)c1ccccc1Nc1nc(Nc2ccc(N3CCOCC3)cc2OC)ncc1Cl | 10.9 µM (active) and 7.08 µM (active) | –
30 | Cc1nc(-c2c3n(c(=O)n(Cc4ccc(F)c(F)c4)c2=O)CCCC3)no1 | inactive | –
31 | Cc1ccc(Nc2ccnc(N3CCC(C(=O)Nc4ccccc4F)CC3)n2)cc1 | inactive | –
32 | O=C(c1cncc(Br)c1)N1CCC(Cc2nc(C3CCOCC3)no2)CC1 | inactive | –
33 | O=[S+]([O-])(c1cccs1)N1CCN(c2nccc(Nc3ccccc3F)n2)CC1 | inactive | –
34 | Cc1ccc(C(=O)N2CC(n3c(C)cnc3-c3ccccc3)C2)cn1 | inactive | –
35 | c1ccc2c(CN3CCC[C@H]3c3nc(-c4ccnc(N5CCOCC5)c4)no3)c[nH]c2c1 | inactive | –
36 | COc1ccccc1Cn1c(=O)c(C(=O)NCc2ccc(F)cc2)nc2cccnc21 | inactive | –
37 | Cc1cc2nc3n(c(=O)c2n1CC(=O)Nc1ccc2c(c1)OCO2)CCCCC3 | inactive | –
38 | COCc1cc(=O)n(CC(=O)Nc2cc(C)cc(C)c2)c(N2CCOCC2)n1 | inactive | –
39 | OCC1(CN2CCCC2)CCN(Cc2ccc(OC(F)(F)F)cc2)CC1 | inactive | –
40 | O=C(c1cc(Cl)ccc1F)N1CCN(c2cc(C(F)(F)F)ncn2)CC1 | inactive | –
41 | O=C(NCc1cccc(Cl)c1)c1ccc2nnc(Cc3ccc(Cl)cc3)n2c1 | inactive | –
42 | O=C(NCc1ccc(Cl)nc1)c1c[nH]c2cccnc12 | inactive | –
43 | O=C(CC1CCN(C(=O)c2ccco2)C1)N1CCOCC1 (configuration not stated) | inactive | –
44 | COc1ccccc1Nc1ncc2c(n1)CN(C(=O)COc1ccccc1)CCN2 | inactive | –
45 | O=S(=O)(Cc1ccccc1)N1CC(c2nc(-c3ccncc3)no2)C1 | inactive | –
46 | CC(C)c1ccc(CNC(=O)CN2CCCc3nc(C4CC4)ncc3C2=O)cc1 | inactive | –
47 | COC1CN(c2ccc(C)cc2)C12CCN(C(=O)Cc1cccc(F)c1)CC2 (configuration not stated) | inactive | –
48 | C=CCNC(=O)C1N(C(C)C)C(=O)C12CCCC2 (configuration not stated) | inactive | –
49 | COCCC1(NS(C)(=O)=O)CCN(S(=O)(=O)c2ccc3c(c2)OCCO3)CC1 | inactive | –
50 | Cc1noc(C)c1-c1cc2c(cc(C)n2C)c(NCCCn2ccnc2)n1 | inactive | –

Row | Compound | Potency | activity change, negative = inhibition
51 | Cc1cc(Nc2cc(N3CCN(C)CC3)nc(Sc3ccc(NC(=O)C4CC4)cc3)n2)n[nH]1 | inactive and 27.3 µM (active) | –
52 | O=C(NCc1ccc(Cl)nc1)c1cnn2ncccc12 | inactive | –
53 | CC(=O)N1CC2(CCN(Cc3cccnc3)CC2)Cc2ccccc21 | inactive | –
54 | O=C(CCn1cnnn1)N1CCC(N2C(=O)C3(CCCC3)C2c2ccccc2)CC1 (configuration not stated) | inactive | –
55 | CN1CCN(C(=O)c2ccc(-c3nnc4ccc(NC(=O)C5CCC5)cn34)cc2)CC1 | inactive | –
56 | CCC1=C(C(=O)OC)C(c2cccc(OC)c2)N2C(CC(=O)N3CCOCC3)=CSC2=N1 (configuration not stated) | inactive | –
57 | O=S(=O)(c1ccc(F)cc1)N1CCCC(Cc2noc(-c3ccccc3)n2)C1 (configuration not stated) | inactive | –
58 | COCCN1CC(CO)C2(CCN(Cc3cnn(C(C)C)c3)CC2)C1 (configuration not stated) | inactive | –
59 | O=C(Nc1cccc(F)c1)N1CCC2(CC1)SCC(=O)N2Cc1ccco1 | inactive | –
60 | O=C(c1ccccc1Cl)N1CCC2(CC1)NC(=O)N(c1cccc(Cl)c1)N2 | inactive | –
61 | O=C1COCC2(CN(c3ccc(C(F)(F)F)cn3)C2)CN1c1cccnc1 | inactive | –
62 | O=C(C1CC=CCC1)N1CC(c2noc(C3CCCN3CC3CC3)n2)C1 (configuration not stated) | inactive | –
63 | Cc1cc(C)cc(C(=O)NC2CCN(c3cnn(C)c(=O)c3)CC2)c1 | inactive | –
64 | CN1C[C@@H](C(=O)Nc2ccccc2)[C@H](C2CCNCC2)C1 | inactive | –
65 | O=C(NCCCc1ccccc1)c1n[nH]c2c1CN(C(=O)C1CC1)CC2 | inactive | –
66 | COc1cc2c(cc1OC)C(CNC(=O)c1cccc(Cl)c1)N(C(=O)Nc1ccccc1)CC2 (configuration not stated) | inactive | –
67 | O=C1NCCCCCCN(C(=O)c2cccs2)[C@H]2C[C@H](c3nc(Cc4ccccc4)no3)C[C@@H]12 | inactive | –
68 | CN1CCC(N2CCC[C@H]2c2nc(-c3ccc(OC4CCCCC4)nc3)no2)CC1 | inactive | –
69 | CNC(=O)c1ccccc1Nc1nc(Nc2ccc3c(c2OC)CCC[C@@H](N2CCN(CCO)CC2)C3)ncc1Cl | inactive | –
70 | COCCN1C(=O)CCC2(C(=O)NCc3cn[nH]c3C)CCCC=C12 (configuration not stated) | inactive | –
71 | COCCN1C[C@H]2CN(C(=O)c3ccc(C(F)(F)F)cc3)CCN2C1=O | inactive | –
72 | CC[C@H]1CN(C(=O)NC(C)C)CC[C@H]1CC(=O)Nc1ccccc1 | inactive | –
73 | COc1cccc(CN(C)C2CCc3nn(C)c(=O)n3CC2)n1 (configuration not stated) | inactive | –
74 | O=C(NCC(F)(F)F)c1nc2cccnc2n(CCc2ccccc2)c1=O | inactive | –
75 | Cc1ccc(S(=O)(=O)CCNC(=O)c2cc3n(n2)CCCNC3)cc1 | inactive | –

Row | Compound | Potency | activity change, negative = inhibition
76 | O=C(c1ccc(F)cc1)N1CCCC(C(=O)N2CCCC2c2nc3ccncc3[nH]2)C1 (configuration not stated) | inactive | –
77 | COc1ccc(NC(=O)N2CCC(O)(c3csc(CN4CCc5ccccc5C4)n3)CC2)cc1 | inactive | –
78 | CC(C)c1ccc(CN2CCC3(CC2)COCCN3C(=O)c2ccc3[nH]ncc3c2)cc1 | inactive | –
79 | Cc1ccccc1CN1CCc2ncc(C(=O)NCCOc3ccccc3)n2CC1 | inactive | –
80 | COCC(=O)N1CCC(N2C[C@H](OC)[C@@H]2c2ccncc2)CC1 | inactive | –
81 | COc1ccc(CN2CCn3c(nn(-c4ccncc4)c3=O)C2)cc1 | inactive | –
82 | COc1cccc(N2C(=O)NC(=NC3CCCCC3)C23CCN(CC2CCCCC2)CC3)c1 | inactive | –
83 | CN(C)[C@H]1CCCCN(CC2CCC(N)CC2)C1 (some centres not stated) | inactive | –
84 | COC(=O)c1cccc(NC(=S)N[C@H]2CO[C@H]3[C@@H]2OC[C@H]3OC(=O)Nc2ccc(Oc3ccccc3)cc2)c1 | inactive | –
85 | CN(CC1CCOCC1)C(=O)Nc1ccc(Cl)cc1 | inactive | –
86 | Cc1noc(C)c1S(=O)(=O)N1CCC(c2noc(-c3ccncc3)n2)C1 (configuration not stated) | inactive | –
87 | COc1ccc(-n2cccn2)c(CN2CCC3(CCNC(=O)CC3)CC2)c1 | inactive | –
88 | CCC(=O)Nc1cc(-c2ccccn2)nn1-c1ccccc1 | inactive | –
89 | Cc1ccc(C(=O)N2CCCC(c3nc(-c4ccccc4)no3)CCNC(=O)CC2)cn1 (configuration not stated) | inactive | –
90 | CCC(=O)Nc1cc(C(=O)NCc2ccc(N3CCOCC3)cc2)c2ccc(C)nc2c1 | inactive | –
91 | CN1CCN(C(C)(CN)c2ccccn2)CC1 (configuration not stated) | inactive | –
92 | O=C(NCCn1ccc2ccc(Cl)cc21)C1CC(=O)N(c2n[nH]c3ccccc23)C1 (configuration not stated) | inactive | –
93 | COc1cccc(-c2ccc(C(=O)N3CCC(NC(=O)Cc4ccc(F)cc4)CC3)cc2)c1 | inactive | –
94 | CC(=O)Nc1ccc(C2(C(=O)NCc3ccc(Cl)cc3)CCC2)cc1 | inactive | –
95 | CCC(C)(C)C(=O)N1CC(c2nnc(-c3ccncc3)o2)C2(CCOCC2)C1 (configuration not stated) | inactive | –
96 | CNCC(O)c1ccc(O)c(O)c1 (configuration not stated) | 6.31 µM (active) | –
97 | COCCn1nc2n(c1=O)CCN(C(=O)c1ccco1)CC2 | inactive | –
